# Results reported in paper PMC7862700, “An all-to-all approach to the identification of sequence-specific readers for epigenetic DNA modifications on cytosine”.
# Legend:
# Assay in all cases: DAPPL (digital affinity profiling via proximity ligation, sequencing); 10 mM Tris-HCl pH 7.5, 50 mM NaCl, 1 mM DTT, 4% glycerol, room temperature, 30 min; GST-TFs on glutathione beads, 16-mer random dsDNA library, 0.1% formaldehyde crosslink after washing; high values mean tight binding
# [1] = molecular target: T1, FEV (Homo sapiens, UniProt Q99581 1-238); settings: protein: recombinant; tags: N-terminal GST; dsDNA, one strand shown
# T1 sequence: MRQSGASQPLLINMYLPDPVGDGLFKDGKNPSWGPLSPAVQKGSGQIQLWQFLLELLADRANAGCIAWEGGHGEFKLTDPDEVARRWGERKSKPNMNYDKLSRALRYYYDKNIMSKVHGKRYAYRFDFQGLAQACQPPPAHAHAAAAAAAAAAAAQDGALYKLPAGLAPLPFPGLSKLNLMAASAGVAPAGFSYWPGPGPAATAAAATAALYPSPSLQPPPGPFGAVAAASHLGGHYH
# Method in brief: (§1)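 Human transcription factors carrying a GST fusion were produced in yeast, bound to glutathione beads, tagged with DNA barcodes and pooled together with a tag-only sample. Each pool was held with 200 nmole of a random double-stranded 16-mer DNA library in Tris/NaCl/DTT/glycerol buffer for 30 min at room temperature, then washed, crosslinked in 0.1% formaldehyde, proximity-ligated with BsaI/T4 ligase (1 h, 37 °C), PCR-amplified and sequenced on an Illumina NextSeq500. Binding signal is the read frequency of each hexamer for a given factor divided by its frequency in the tag-only sample.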
# [2] = molecular target: ETV5 (Homo sapiens, UniProt P41161 1-510); settings: protein: recombinant; tags: N-terminal GST; dsDNA, one strand shown
# Sequence of ETV5 (P41161 whole entry): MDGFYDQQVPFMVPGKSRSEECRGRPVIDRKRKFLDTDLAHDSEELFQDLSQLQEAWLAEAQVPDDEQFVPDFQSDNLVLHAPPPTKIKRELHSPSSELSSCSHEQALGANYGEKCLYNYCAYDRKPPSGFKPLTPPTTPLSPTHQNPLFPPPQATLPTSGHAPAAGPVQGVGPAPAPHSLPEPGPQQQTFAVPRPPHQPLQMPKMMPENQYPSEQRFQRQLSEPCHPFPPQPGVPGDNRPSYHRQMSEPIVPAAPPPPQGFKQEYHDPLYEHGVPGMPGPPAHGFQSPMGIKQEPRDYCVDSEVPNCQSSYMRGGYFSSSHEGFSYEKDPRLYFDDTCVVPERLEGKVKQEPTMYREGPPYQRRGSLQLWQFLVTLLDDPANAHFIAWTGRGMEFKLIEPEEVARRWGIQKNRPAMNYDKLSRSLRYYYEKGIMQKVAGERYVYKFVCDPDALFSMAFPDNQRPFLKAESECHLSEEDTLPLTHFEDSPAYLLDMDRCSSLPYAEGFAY
# Method in brief: as §1
# [3] = molecular target: HSF1 (Homo sapiens, UniProt Q00613 1-529); settings: protein: recombinant; tags: N-terminal GST; chain copies: 3; dsDNA, one strand shown
# Sequence of HSF1 (Q00613 whole entry): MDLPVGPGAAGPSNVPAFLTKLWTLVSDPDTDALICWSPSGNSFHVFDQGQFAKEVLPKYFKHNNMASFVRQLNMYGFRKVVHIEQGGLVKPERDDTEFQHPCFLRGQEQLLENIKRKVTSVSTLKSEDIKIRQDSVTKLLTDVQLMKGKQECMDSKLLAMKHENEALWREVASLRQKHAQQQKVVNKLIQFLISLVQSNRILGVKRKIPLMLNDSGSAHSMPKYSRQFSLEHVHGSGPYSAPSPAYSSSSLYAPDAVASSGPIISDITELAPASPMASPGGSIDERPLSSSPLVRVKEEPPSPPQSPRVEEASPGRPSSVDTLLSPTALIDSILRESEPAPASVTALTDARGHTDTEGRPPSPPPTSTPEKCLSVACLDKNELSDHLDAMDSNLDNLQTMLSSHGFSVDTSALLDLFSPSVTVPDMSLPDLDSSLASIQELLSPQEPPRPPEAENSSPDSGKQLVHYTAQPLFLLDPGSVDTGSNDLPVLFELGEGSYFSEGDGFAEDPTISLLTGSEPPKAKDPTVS
# Method in brief: as §1
# [4] = molecular target: T2, SPIC (Homo sapiens, UniProt Q8N5J4 1-248); settings: protein: recombinant; tags: N-terminal GST; dsDNA, one strand shown
# T2 sequence: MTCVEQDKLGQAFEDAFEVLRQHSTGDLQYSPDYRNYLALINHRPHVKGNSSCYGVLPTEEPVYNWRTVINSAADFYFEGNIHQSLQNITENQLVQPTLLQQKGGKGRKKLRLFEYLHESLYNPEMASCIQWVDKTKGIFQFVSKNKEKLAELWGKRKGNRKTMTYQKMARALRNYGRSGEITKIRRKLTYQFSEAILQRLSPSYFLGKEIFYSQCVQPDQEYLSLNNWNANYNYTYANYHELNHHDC
# Method in brief: as §1
# [5] = molecular target: ELF4 (Homo sapiens, UniProt Q99607 1-663); settings: protein: recombinant; tags: N-terminal GST; dsDNA, one strand shown
# Sequence of ELF4 (Q99607 whole entry): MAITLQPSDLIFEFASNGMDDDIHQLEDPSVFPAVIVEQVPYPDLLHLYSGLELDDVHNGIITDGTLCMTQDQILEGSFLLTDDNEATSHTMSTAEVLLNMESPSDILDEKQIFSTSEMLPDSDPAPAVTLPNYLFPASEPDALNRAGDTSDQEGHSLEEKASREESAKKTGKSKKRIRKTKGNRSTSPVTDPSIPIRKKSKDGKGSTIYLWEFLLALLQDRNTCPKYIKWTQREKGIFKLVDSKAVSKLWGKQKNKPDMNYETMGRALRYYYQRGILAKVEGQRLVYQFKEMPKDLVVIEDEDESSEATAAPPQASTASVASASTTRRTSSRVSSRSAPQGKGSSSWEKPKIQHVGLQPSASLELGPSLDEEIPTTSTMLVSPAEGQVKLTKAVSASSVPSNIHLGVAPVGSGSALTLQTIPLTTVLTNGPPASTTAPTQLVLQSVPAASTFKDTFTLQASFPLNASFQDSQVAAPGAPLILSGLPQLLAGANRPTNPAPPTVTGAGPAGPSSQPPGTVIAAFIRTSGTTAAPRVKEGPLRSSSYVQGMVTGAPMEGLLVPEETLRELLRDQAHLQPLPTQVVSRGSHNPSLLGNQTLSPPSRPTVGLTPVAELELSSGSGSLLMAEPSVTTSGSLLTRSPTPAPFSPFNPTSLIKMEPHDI
# Method in brief: as §1
# [6] = molecular target: T3, ELK4 (Homo sapiens, UniProt P28324-2 1-405); settings: protein: recombinant; tags: N-terminal GST; dsDNA, one strand shown
# T3 sequence: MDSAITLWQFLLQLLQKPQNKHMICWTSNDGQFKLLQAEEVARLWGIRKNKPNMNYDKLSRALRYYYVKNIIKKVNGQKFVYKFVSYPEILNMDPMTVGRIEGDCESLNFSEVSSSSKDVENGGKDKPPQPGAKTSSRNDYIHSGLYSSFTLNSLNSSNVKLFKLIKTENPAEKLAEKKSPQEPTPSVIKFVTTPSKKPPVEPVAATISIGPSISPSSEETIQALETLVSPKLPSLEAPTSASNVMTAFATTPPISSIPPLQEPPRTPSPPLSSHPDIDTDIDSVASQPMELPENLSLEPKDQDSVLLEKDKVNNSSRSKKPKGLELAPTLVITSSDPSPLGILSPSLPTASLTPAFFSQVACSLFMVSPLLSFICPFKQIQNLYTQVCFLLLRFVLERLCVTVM
# Method in brief: as §1
# [7] = molecular target: T4, ETV2 (Homo sapiens, UniProt O00321 1-342); settings: protein: recombinant; tags: N-terminal GST; dsDNA, one strand shown
# T4 sequence: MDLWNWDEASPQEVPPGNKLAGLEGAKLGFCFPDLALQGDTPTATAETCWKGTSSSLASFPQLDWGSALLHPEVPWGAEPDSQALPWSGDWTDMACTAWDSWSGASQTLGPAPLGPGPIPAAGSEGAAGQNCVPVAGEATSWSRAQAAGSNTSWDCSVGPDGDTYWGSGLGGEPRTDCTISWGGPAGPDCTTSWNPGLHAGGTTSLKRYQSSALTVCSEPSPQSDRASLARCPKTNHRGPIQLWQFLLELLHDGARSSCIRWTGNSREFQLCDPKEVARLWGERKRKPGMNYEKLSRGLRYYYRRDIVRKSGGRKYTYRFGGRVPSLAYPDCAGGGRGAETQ
# Method in brief: as §1
# [8] = molecular target: T5, ELF3 (Homo sapiens, UniProt P78545 1-371); settings: protein: recombinant; tags: N-terminal GST; dsDNA, one strand shown
# T5 sequence: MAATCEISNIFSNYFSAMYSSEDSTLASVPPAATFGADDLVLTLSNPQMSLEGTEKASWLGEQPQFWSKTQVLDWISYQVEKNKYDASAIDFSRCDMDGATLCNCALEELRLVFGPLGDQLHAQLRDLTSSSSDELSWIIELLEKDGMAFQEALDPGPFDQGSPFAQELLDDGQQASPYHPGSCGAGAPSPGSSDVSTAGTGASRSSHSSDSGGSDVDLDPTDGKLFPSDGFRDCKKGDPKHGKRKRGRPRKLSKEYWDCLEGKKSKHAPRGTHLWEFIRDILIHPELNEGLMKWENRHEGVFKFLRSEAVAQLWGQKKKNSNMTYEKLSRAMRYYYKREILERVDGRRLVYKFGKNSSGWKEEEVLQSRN
# Method in brief: as §1
# [9] = molecular target: CRX (Homo sapiens, UniProt O43186 1-299); settings: protein: recombinant; tags: N-terminal GST; dsDNA, one strand shown
# Sequence of CRX (O43186 whole entry): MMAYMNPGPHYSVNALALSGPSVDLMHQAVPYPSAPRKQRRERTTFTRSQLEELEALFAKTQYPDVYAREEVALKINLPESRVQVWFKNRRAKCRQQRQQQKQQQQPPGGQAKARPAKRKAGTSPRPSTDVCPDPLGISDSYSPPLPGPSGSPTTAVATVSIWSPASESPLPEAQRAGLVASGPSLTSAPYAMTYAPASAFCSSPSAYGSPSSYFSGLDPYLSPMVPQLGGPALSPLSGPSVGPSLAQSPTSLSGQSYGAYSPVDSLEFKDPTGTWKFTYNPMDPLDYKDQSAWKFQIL
# Method in brief: as §1
# [10] = molecular target: ETV1 (Homo sapiens, UniProt P50549 1-477); settings: protein: recombinant; tags: N-terminal GST; dsDNA, one strand shown
# Sequence of ETV1 (P50549 whole entry): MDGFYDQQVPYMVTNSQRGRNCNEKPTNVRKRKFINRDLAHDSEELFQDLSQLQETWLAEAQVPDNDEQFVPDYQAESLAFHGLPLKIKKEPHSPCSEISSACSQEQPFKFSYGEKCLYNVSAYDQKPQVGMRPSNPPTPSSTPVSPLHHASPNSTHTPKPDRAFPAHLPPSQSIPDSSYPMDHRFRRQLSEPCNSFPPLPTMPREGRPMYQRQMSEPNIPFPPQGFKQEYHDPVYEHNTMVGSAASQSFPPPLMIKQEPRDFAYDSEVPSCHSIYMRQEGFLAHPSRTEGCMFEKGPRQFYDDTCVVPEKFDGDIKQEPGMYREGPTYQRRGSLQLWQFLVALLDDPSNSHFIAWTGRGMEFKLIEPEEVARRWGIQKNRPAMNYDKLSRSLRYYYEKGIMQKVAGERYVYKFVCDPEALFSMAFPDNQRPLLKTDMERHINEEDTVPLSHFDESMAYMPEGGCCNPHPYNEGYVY
# Method in brief: as §1
# [11] = molecular target: T6, ERF (Homo sapiens, UniProt P50548 1-548); settings: protein: recombinant; tags: N-terminal GST; dsDNA, one strand shown
# T6 sequence: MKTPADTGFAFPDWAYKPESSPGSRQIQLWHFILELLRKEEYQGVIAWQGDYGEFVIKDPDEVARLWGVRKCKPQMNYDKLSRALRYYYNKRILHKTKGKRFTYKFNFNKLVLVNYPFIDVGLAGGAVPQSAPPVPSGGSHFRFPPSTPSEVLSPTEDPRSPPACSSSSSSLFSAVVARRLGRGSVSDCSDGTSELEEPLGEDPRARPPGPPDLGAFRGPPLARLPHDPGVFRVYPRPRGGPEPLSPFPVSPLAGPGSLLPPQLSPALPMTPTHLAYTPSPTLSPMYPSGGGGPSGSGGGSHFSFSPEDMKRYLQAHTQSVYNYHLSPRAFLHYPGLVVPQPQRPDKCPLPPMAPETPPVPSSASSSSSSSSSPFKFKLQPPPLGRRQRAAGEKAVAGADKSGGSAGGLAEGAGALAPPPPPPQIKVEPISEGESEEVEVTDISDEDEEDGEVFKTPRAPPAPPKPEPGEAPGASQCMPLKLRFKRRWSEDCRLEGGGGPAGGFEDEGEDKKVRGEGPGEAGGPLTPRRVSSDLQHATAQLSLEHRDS
# Method in brief: as §1
# [12] = molecular target: T7, ETV3L (Homo sapiens, UniProt Q6ZN32 1-361); settings: protein: recombinant; tags: N-terminal GST; dsDNA, one strand shown
# T7 sequence: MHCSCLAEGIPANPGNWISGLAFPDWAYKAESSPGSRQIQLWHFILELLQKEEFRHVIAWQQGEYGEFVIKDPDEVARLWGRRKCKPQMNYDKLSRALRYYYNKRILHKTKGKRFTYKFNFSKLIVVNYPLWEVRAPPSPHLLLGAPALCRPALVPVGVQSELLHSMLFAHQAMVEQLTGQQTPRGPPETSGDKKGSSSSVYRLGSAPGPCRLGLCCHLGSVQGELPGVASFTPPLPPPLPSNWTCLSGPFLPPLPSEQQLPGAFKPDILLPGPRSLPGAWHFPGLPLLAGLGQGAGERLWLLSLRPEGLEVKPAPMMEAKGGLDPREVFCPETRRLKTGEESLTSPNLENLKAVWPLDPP
# Method in brief: as §1
# [13] = molecular target: T8, ETS2 (Homo sapiens, UniProt P15036 1-469); settings: protein: recombinant; tags: N-terminal GST; dsDNA, one strand shown
# T8 sequence: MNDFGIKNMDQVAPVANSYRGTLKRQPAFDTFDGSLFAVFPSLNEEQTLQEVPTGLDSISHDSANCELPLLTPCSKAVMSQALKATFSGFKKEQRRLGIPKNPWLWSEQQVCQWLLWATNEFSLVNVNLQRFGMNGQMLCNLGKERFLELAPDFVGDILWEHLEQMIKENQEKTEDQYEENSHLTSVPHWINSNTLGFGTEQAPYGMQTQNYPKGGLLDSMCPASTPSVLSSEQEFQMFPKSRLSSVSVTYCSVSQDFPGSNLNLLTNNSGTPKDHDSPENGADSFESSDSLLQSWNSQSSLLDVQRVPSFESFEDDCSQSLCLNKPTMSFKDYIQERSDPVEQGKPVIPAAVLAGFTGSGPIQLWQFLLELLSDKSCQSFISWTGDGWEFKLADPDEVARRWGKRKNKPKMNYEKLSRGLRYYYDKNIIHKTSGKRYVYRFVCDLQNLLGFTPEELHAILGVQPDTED
# Method in brief: as §1
# [14] = molecular target: T9, SPDEF (Homo sapiens, UniProt O95238 1-335); settings: protein: recombinant; tags: N-terminal GST; dsDNA, one strand shown
# T9 sequence: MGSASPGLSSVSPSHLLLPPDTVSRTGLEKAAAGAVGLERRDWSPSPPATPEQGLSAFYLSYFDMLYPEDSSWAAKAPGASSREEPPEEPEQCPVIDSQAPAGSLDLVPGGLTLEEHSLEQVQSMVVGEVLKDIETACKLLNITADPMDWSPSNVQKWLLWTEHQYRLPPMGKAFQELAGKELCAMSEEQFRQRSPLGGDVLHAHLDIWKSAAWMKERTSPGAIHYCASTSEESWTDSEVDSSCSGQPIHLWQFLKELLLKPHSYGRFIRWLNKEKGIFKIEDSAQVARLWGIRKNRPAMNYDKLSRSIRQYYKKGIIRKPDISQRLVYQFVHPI
# Method in brief: as §1
# [15] = molecular target: T10, ETV7 (Homo sapiens, UniProt Q9Y603 1-341); settings: protein: recombinant; tags: N-terminal GST; dsDNA, one strand shown
# T10 sequence: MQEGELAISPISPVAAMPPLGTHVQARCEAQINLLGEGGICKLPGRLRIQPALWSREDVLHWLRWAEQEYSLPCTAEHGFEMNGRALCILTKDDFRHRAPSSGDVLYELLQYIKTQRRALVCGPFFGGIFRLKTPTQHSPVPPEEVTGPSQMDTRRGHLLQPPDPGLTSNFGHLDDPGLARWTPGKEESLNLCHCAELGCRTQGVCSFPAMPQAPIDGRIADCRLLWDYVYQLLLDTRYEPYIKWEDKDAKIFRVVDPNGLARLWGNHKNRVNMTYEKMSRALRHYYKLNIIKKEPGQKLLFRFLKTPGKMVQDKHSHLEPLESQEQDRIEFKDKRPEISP
# Method in brief: as §1
# [16] = molecular target: T11, ELF5 (Homo sapiens, UniProt Q9UKW6-2 1-255); settings: protein: recombinant; tags: N-terminal GST; dsDNA, one strand shown
# T11 sequence: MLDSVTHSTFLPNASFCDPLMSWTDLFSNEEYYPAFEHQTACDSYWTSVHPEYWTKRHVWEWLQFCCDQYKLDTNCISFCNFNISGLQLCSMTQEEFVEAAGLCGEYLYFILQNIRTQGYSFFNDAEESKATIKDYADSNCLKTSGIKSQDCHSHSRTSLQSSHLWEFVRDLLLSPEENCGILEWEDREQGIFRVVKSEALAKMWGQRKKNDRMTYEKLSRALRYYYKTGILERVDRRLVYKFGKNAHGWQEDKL
# Method in brief: as §1
# [17] = molecular target: T12, ETV3 (Homo sapiens, UniProt P41162-2 1-143); settings: protein: recombinant; tags: N-terminal GST; dsDNA, one strand shown
# T12 sequence: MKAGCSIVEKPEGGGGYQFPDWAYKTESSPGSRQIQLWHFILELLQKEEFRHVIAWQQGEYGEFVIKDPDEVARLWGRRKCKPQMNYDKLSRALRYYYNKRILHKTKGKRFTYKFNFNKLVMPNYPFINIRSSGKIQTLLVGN
# Method in brief: as §1
# [18] = molecular target: ETV6 (Homo sapiens, UniProt P41212 1-452); settings: protein: recombinant; tags: N-terminal GST; dsDNA, one strand shown
# Sequence of ETV6 (P41212 whole entry): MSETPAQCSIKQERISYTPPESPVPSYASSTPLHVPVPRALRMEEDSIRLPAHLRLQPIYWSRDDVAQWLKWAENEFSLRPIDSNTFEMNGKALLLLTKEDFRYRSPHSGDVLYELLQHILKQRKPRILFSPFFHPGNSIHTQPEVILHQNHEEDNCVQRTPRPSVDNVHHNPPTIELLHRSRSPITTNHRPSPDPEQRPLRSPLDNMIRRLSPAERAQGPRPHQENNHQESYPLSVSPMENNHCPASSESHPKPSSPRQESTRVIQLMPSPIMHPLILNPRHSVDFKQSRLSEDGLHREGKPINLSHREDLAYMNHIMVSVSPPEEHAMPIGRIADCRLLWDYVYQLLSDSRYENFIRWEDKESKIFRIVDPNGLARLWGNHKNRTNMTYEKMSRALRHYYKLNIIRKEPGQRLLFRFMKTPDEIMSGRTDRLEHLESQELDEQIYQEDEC
# Method in brief: as §1
sequence,measurement,setting,value
TAAGTA,binding signal,[1],"1.16 fold enrichment (6-mer frequency, TF over GST control)"
same,binding signal,[2],"1.18 fold enrichment (6-mer frequency, TF over GST control)"
same,binding signal,[3],"1.76 fold enrichment (6-mer frequency, TF over GST control)"
same,binding signal,[4],"1.25 fold enrichment (6-mer frequency, TF over GST control)"
same,binding signal,[5],"1.24 fold enrichment (6-mer frequency, TF over GST control)"
same,binding signal,[6],"1.18 fold enrichment (6-mer frequency, TF over GST control)"
same,binding signal,[7],"1.38 fold enrichment (6-mer frequency, TF over GST control)"
same,binding signal,[8],"1.36 fold enrichment (6-mer frequency, TF over GST control)"
same,binding signal,[9],"2.63 fold enrichment (6-mer frequency, TF over GST control)"
same,binding signal,[10],"1.29 fold enrichment (6-mer frequency, TF over GST control)"
same,binding signal,[11],"1.24 fold enrichment (6-mer frequency, TF over GST control)"
same,binding signal,[12],"1.22 fold enrichment (6-mer frequency, TF over GST control)"
same,binding signal,[13],"1.2 fold enrichment (6-mer frequency, TF over GST control)"
same,binding signal,[14],"1.21 fold enrichment (6-mer frequency, TF over GST control)"
same,binding signal,[15],"1.13 fold enrichment (6-mer frequency, TF over GST control)"
same,binding signal,[16],"1.25 fold enrichment (6-mer frequency, TF over GST control)"
same,binding signal,[17],"1.23 fold enrichment (6-mer frequency, TF over GST control)"
same,binding signal,[18],"1.28 fold enrichment (6-mer frequency, TF over GST control)"
